A selection: hits, their analogues and other compounds. The true share with any hit is near 2.3%.
12-LOX inh: Primary qHTS assay for inhibitors of human arachidonate 12S-lipoxygenase (ALOX12): Round 2 | Polyunsaturated fatty acid lipoxygenase ALOX12 (Homo sapiens), P18054 | purified 12hLO, xylenol orange hydroperoxide absorbance | Potency, µM (top dose mostly 108 µM), inactives show at the highest dose activity change, negative = inhibition, most hits filed as inhibitors | actives 1.1% (n = 580,000); note: % is set by controls: 0 for no effect and ±100 for the full control effect
Target sequence (P18054 whole entry, looked up): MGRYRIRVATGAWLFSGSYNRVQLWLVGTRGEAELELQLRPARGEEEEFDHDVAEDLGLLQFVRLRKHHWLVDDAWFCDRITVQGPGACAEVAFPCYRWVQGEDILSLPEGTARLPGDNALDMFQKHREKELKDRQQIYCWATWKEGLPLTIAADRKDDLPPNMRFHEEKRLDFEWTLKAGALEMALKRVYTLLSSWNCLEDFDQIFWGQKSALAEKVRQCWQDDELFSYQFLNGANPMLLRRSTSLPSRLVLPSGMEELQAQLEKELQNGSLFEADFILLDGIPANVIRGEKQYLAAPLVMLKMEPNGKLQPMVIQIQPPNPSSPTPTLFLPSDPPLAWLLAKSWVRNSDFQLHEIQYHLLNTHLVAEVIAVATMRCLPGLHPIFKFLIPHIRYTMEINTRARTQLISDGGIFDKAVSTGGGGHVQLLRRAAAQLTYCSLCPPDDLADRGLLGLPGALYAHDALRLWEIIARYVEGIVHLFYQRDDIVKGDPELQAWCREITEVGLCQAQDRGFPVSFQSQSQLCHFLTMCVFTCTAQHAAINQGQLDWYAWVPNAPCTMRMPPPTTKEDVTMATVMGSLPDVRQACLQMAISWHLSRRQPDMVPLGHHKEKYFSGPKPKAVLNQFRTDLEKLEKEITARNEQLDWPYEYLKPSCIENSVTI
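Purified human 12hLO at 150 nM in 25 mM Hepes, 0.01% Triton X-100, pH 7.0, preincubated 15 min at room temperature with compound. Reaction started with 40 uM arachidonic acid, 30 min at room temperature. Hydroperoxide measured by Fe-xylenol orange, 573/405 nm absorbance ratio.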
GLP-1R inv ag: qHTS of GLP-1 Receptor Inverse Agonists (Inhibition Mode); Glucagon-like peptide 1 receptor (Homo sapiens), P43220; HEK293 GLP-1R CRE-luciferase, luminescence, 24 h; GLP-1R form is constitutively active; Potency, µM (series often up to 38.3 µM), without a hit: at the highest dose activity change, negative = inhibition, hits mostly inhibitors; AID 624417, 2012; actives 1.6% (n = 410,000); note: % is set by controls: 0 for no effect and ±100 for the full control effect; nearly all actives have a fitted effect of over 55% in size
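Cells are plated, allowed 12 hours at 37 deg C, then treated with compounds for 24 hr before luciferase detection reagent is added and luminescence is read after 12 min at room temperature. The HEK293 line carries constitutively active GLP-1R with a cAMP-responsive reporter.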
GRP78 ERSR act: qHTS for Inducers of the Endoplasmic Reticulum Stress Response (ERSR) in Human Glioma: qHTS. U87-MG GRP78 promoter luciferase reporter, 16 h. Potency, µM, for inactives: at the highest dose activation, usual class: activators. actives 0.02% (n = 420,000). AID 602332, 2012; note: series mostly up to about 76 µM; % of control where 0% means no effect; nearly all actives have a fitted effect of over 35% in size
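ERSR induction read as luciferase luminescence (Bright-Glo, 10 min at room temperature) in stably transfected human U87-MG glioma cells exposed to compounds for 16 h, using GRP78 as sensor.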
PTHR1 agonist: qHTS for PTHR1 Agonists: Primary Screen; HEK293 GP2 PTHR1 cells, GloSensor cAMP luminescence, 1 h; Potency, µM (titrated, usually from 115 µM), for the others: at the top dose activation, actives largely listed as activators; actives 0.075% (n = 410,000); AID 743266, 2014; note: nearly all actives have a fitted effect of over 55% in size
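HEK-293-derived GP2 cells expressing PTHR1 and a GloSensor cAMP reporter, 3,000/well, plated overnight, given luciferin plus IBMX (each 0.5 mM as added) for 1 h at 37 °C, then compound for 1 h at 37 °C. Luminescence was read after 15 min at room temperature.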
GLS inhibitor: qHTS for Inhibitors of Glutaminase (GLS). Potency, µM (highest dose often 45.5 µM), for inactives: top-dose activity change, negative = inhibition, usual class: inhibitors. GLS enzymatic activity, qHTS titration. Glutaminase kidney isoform, mitochondrial (Homo sapiens), O94925. actives 0.21% (n = 410,000); note: % is set by controls: 0 for no effect and ±100 for the full control effect
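Assay buffer: 45 mM KH2PO4 pH 8.2, 0.02% Tween-20. hKGA acts on L-glutamine (1 mM solution added); product glutamate is reported by an oxidase/peroxidase Amplex Red coupling, with fluorescence taken at baseline and 30 min.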
GLP1R ag: qHTS of GLP-1 Receptor Agonists | Glucagon-like peptide 1 receptor (Homo sapiens), P43220 | HEK293 GLP-1R CRE-luciferase, luminescence, 4-6 h; cells express a hypersensitive GLP-1R form | Potency, µM (highest dose often 45.6 µM), for inactives: top-dose activation, usual class: activators | actives 0.007% (n = 380,000); note: % of control where 0% means no effect
Active calls of the source: *; i = inactive; ? = inconclusive; . = not tested or not shown; [ ] = dose if it differs, or a comment. Calls come from the whole dose curve; as a rule, active = well fitted curve in the direction sought with a large enough effect; inconclusive = small, poorly fitted or top-dose-only effect, or another doubt; inactive = no such curve, though single readings can be large; an effect the other way counts as inactive or inconclusive. Potency is the fitted concentration of half-maximal effect.

SMILES	12-LOX inh	GLP-1R inv ag	GRP78 ERSR act	PTHR1 agonist	GLS inhibitor	GLP1R ag
O=S(=O)(c1ccc(Cl)cc1)N1CCN(C(=S)Nc2ccc(F)c(Cl)c2)CC1	?	8.9µM*	-4%	-37%	14%	-6%
O=C(O)CS/C(=C/c1ccc2ccccc2c1)c1nc2ccccc2s1	-7%	.	.	.	.	.
COc1ccc(Cl)cc1NC(=O)CN(C)C(=O)c1cc2c(F)cccc2s1	-22%	?	-3%	-31%	-9%	-4%
CC(C)N(Cc1nc(-c2ccccc2)no1)C(=O)c1ccc(Cl)cc1	?	11µM*	-5%	-42%	10%	1%
Cc1ccc(NC(=O)c2nn(C)c(=O)c3ccccc23)cc1Cl	8%	.	.	.	.	.
Cc1ccc(NC(=O)c2cc(C)n(-c3cccc(C)c3)c2C)cc1	-4%	11µM*	1%	-90%	-1%	-2%
N#Cc1ccc(C(=O)NCc2coc(-c3cccs3)n2)cc1	-5%	.	.	.	.	.
Fc1ccc(N/N=C/C=C/c2ccccc2)c(F)c1	40µM*	?	-2%	-12%	19%	0%
CCN(CC)c1ccc(NC(=O)Nc2ccc(C(C)=O)cc2)cc1	-24%	?	-1%	-12%	16%	4%
S=c1[nH]nc(-c2ccccn2)n1/N=C/c1ccc(Cl)cc1	28µM*	3%	-3%	-18%	-16%	-18%
CCCC(=O)N1CCC(C(=O)NCC2(c3ccc(F)cc3)CC2)CC1	30%	.	.	.	.	.
COC(=O)N/N=C/C(C)=C/c1ccccc1	7%	.	.	.	.	.
Cc1ccc2cc(/C=C/C(=O)NC3CCCC3)oc2c1	-32%	.	.	.	.	.
COc1ccc(-c2oc(NC(=O)CSc3nncn3C)c(C#N)c2-c2ccc(OC)cc2)cc1	33%	1.6µM*	-4%	-32%	14%	-8%
CCc1ccc2[nH]c(=O)c(CN(CCN(CC)CC)C(=O)NC3CCCCC3)cc2c1	357%	10µM*	-6%	i	-6%	9%
CCn1cc(C#N)c(=O)n(Cc2nc(-c3ccccc3Cl)no2)c1=O	-5%	.	.	.	.	.
CC(=O)Nc1cccc(-c2ccnc3c2CC(C)(C(=O)Nc2cccc(C(F)(F)F)c2)O3)c1 (configuration not stated)	-13%	11µM*	-3%	-24%	2%	2%
Cc1cccc(NC(=O)NC(C)CCc2ccccc2)c1 (configuration not stated)	1%	10µM*	-2%	-16%	-6%	12%
Cc1c(CCC(=O)NCCCN2CCOCC2)c(=O)oc2c(C)c(O)ccc12	-31%	.	.	.	.	.
Cc1cccc(C(=O)Nc2sc3c(c2C(N)=O)CCCCC3)c1	10µM*	.	.	.	.	.
CN1C(=O)C(CC(=O)Nc2ccc(F)cc2)N(Cc2cccs2)C1=S (configuration not stated)	10%	?	-1%	-2%	-19%	9%
O=[N+]([O-])c1ccc2c(c1)/C(=N\O)c1ccccc1-2	218%	74%	-1%	i	-1%	1%
Cc1ccc(CNC(=O)C(C)N2CCCC(C(F)(F)F)C2)cc1 (configuration not stated)	8%	.	.	.	.	.
Cc1cccc(C)c1NC(=S)NC(=O)c1ccc(Br)o1	45µM*	?	-1%	-11%	0%	-2%
CCCn1nc(C(=O)NCC2CCCCC2)c2ccccc2c1=O	-29%	.	.	.	.	.
SMILES	12-LOX inh	GLP-1R inv ag	GRP78 ERSR act	PTHR1 agonist	GLS inhibitor	GLP1R ag
CC(Sc1nc(-c2ccco2)nc2ccccc12)C(=O)N(C)C (configuration not stated)	-21%	.	.	.	.	.
COc1ccc(Nc2cc(C)c3c(O)cccc3n2)cc1	?	13µM*	0%	i	2%	1%
CCCCC(=O)Nc1nnn(CCC)n1	2%	1%	-2%	-10%[57.5 µM]	8%	1%
CC(C)C(NC(=O)c1ccccc1I)c1cccs1 (configuration not stated)	20%	.	.	.	.	.
O=C(Nc1ccccc1)C1Sc2nnc(-c3ccccc3)n2NC12CCCCC2 (configuration not stated)	66%	.	.	.	.	.
Cc1ccc(OCCCc2c(C)n[nH]c2C)cc1	6.3µM*	5%	6%	-31%	-6%	15%
CC(=O)Nc1ccc(S(=O)(=O)NC2C3(C)CCC(C3)C2(C)C)cc1 (configuration not stated)	3.2µM*	-9%	-3%	-10%	-3%	4%
CCOC(=O)c1c(NC(=O)CN2CCc3ccccc32)sc(C)c1CC	-69%	.	.	.	.	.
CC1CCc2c(cc(-c3ccccc3)n2-c2ccc(C(=O)NC(C)C)cc2)C1 (configuration not stated)	-10%	6.3µM*	-7%	-26%	3%	.
CCCC(=O)NC(c1cccs1)c1cc([N+](=O)[O-])c2cccnc2c1O (configuration not stated)	18µM*	4%	-2%	i	-3%	-9%
Cc1ccc(C(=O)C(C)OC(=O)c2cc3ccccc3[nH]2)cc1 (configuration not stated)	-20%	.	.	.	.	.
COc1cc(OC)cc(C(=O)NC2CCCN(Cc3ccc(Cl)cc3)C2)c1 (configuration not stated)	?	11µM*	0%	-18%	4%	9%
CC(=O)Nc1ccc(NC(=O)CC2C(=O)NCCN2C(=O)CN2CCN(CCO)CC2)cc1 (configuration not stated)	-30%	.	.	.	.	.
OCCCNc1cc(-c2ccnc(Nc3cccc(Cl)c3)n2)ccn1	5%	?	-3%	-37%	0%	-18%
CC(C)(C)NC(=O)C(c1ccncc1)N(C(=O)Cn1nnc(-c2ccc(F)cc2)n1)c1ccc(F)cc1 (configuration not stated)	-3%	-4%	-3%	-10%	6%	-2%
O=C(O)C(c1ccccc1)N1C(=O)/C(=C\c2ccc(-c3ccc(Br)cc3)o2)SC1=S (configuration not stated)	6.3µM*	-5%	0%	-9%	?	-6%
CCNC(=O)Nc1cc(S(=O)(=O)Nc2ccc(OC)cc2)ccc1N1CCOCC1	.	-7%	-3%	-85%	25%	6%
CCCCSc1nnc(COc2ccc(Cl)cc2)n1C	-9%	.	.	.	.	.
O=C(CCC[C@H]1NC[C@@H]2C[C@H]1CN(Cc1ccccc1)C2)N1CCN(C2CCCC2)CC1	-15%	.	.	.	.	.
Cc1nn2c(N3CCN(C4CCCC4)CC3)cc(C(C)(C)C)nc2c1-c1ccccc1	13%	5%	-5%	-16%	-15%	-6%
CCOc1ccc(CNC(=O)c2oc3c(c2C)-c2nn(Cc4cccc(Cl)c4)cc2CC3)cc1	0%	11µM*	-4%	-44%	-27%	.
COc1cccc(-n2c(SCc3ccc(F)cc3)nc3c([nH]c4ccccc43)c2=O)c1	-29%	8.9µM*	-1%	i	-2%	4%

Assay outcomes: PubChem BioAssay, National Center for Advancing Translational Sciences (NCATS)
